Screening data deposited in PubChem by National Center for Advancing Translational Sciences (NCATS).
TRHR PAM – qHTS for Small Molecule Agonists and Allosteric Enhancers of Human TRH Receptor: Primary Screen for Enhancers. TRHR cells, fluo-8 calcium fluorescence, EC20 TRH enhancement. enhancement, % at 2 µM. 360,000 compounds, 0.66% hits. AID 493056, 2011; in the data active = enhancement above about 30%
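Enhancer read-out: after compound pinning and an initial kinetic agonist-mode read, an EC20 of TRH (10 nM final) was injected and fluo-8 calcium signal (Ex 480/Em 530) followed at 1 s/cycle for 100 cycles in TRHR-expressing cells.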
D1 agonist – Allosteric Agonists of the Human D1 Dopamine Receptor: qHTS; D(1A) dopamine receptor (Homo sapiens), P21728; HEK293 T-REx D1 cells, calcium flux, agonist mode; activation, % at 2 µM; 360,000 compounds, 1% hits; AID 504660, 2011
Target sequence (P21728 whole entry, looked up): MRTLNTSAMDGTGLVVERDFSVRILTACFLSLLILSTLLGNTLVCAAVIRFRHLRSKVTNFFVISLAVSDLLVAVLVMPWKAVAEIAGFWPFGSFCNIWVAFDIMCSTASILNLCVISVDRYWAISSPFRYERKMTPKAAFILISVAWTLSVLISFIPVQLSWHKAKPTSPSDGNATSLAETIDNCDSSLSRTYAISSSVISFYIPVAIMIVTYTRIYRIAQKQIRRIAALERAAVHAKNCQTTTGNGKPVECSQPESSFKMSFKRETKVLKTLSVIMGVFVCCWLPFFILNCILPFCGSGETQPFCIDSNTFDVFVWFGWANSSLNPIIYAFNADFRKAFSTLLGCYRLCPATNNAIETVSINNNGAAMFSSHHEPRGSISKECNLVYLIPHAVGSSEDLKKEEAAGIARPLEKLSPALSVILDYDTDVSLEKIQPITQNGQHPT
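Inducible HEK293 T-REx D1 cells, force-coupled to calcium signalling, were plated at 4000 cells/well with tetracycline and held overnight at 30 C. After no-wash calcium dye loading, compound-evoked calcium rise over 180 s flagged agonists.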
D1 PAM – Potentiators of Human D1 Dopamine Receptor: qHTS. potentiation, % at 10 µM. AID 504651, 2011. D(1A) dopamine receptor (Homo sapiens), P21728. 360,000 compounds, 0.036% hits. HEK293 TREx D1 cells, calcium flux, dopamine EC20 potentiation; in the data active = potentiation above about 30%
TRHR ag – qHTS for Small Molecule Agonists and Allosteric Enhancers of Human TRH Receptor: Primary Screen for Agonists; 360,000 compounds, 0.18% hits; activation, % at 2 µM; TRHR cells, calcium flux fluo-8, FDSS agonist mode; Thyrotropin-releasing hormone receptor (Homo sapiens), P34981
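Steps: seed TRHR cells overnight; add fluo-8 no-wash Ca dye, RT 30 min–1.5 h; record 10 s baseline; pin-transfer compounds; monitor fluorescence 1 cycle/s for the agonist window. Calcium increases flag candidate agonists.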
D1 antagonist – Antagonist of Human D 1 Dopamine Receptor: qHTS; D(1A) dopamine receptor (Homo sapiens), P21728; HEK293 TREx D1 cells, calcium flux, dopamine EC80; stronger effect = lower value; activity change, negative = inhibition, % at 10 µM; 360,000 compounds, 3.2% hits; AID 504652, 2011; in the data active = activity change below about -30%
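After overnight tetracycline induction at 30 C, force-coupled D1 HEK293 cells took up a no-wash calcium dye at room temperature. Compounds were added and monitored 180 s, and the response to EC80 dopamine was then recorded.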
Of the large screens only hits and unclear results are named; the others gave an inactive call. Rows were chosen to be rich in hits. Some 4.6% of all compounds tested hit in one or more screens of this group. Cut-off read from the data, not from the text of the source, unless noted: active = activation above about 30%; inactive = the rest.

O=C(Cn1cnc2onc(-c3ccc(F)cc3)c2c1=O)N1CCN(c2ccccc2F)CC1	none
CCOC(=O)c1c(C)[nH]c(C)c1S(=O)(=O)N1CCCC(C(=O)NCc2ccc(C)cc2)C1 (stereo not given)	none
Cc1cc(Cl)ccc1NC(=O)CCC(=O)N/N=C/c1cc([N+](=O)[O-])ccc1O	none
CCOc1cc(CNC(=O)c2ccccc2NC(=O)c2nsc3ccccc23)ccc1OC	none
CCOc1ccccc1N(C)C(=O)NCc1noc2ccccc12	none
COc1cc(CNC(=O)c2ccc3nc(Cc4ccccc4)oc3c2)cc(OC)c1OC	none
C#CCOCCOCCOCCNc1nc(N2CCN(C(=O)CCCCCCCCCCNC(=O)[C@@H](CCC(=O)O)n3cc(CCCCCN)nn3)CC2)nc(N2CCN(C(=O)CCCCCCCCCCNC(=O)[C@H](CO)n3cc(CCCCCN)nn3)CC2)n1	D1 agonist 45.2
CCOc1ccc(-n2cc(C(=O)Nc3ccccc3OCC)c3cc(OC)c(OC)cc3c2=O)cc1	none
CCN(CC)C(=O)Cn1cc(C(=O)C(=O)NCCCN2CCOCC2)c2ccccc21	D1 antagonist -34.1
CSc1ccc(CCNC(=O)c2ccc(-c3nc(COc4ccccc4)c(C)o3)cc2)cc1	D1 antagonist -63
Cc1nn(C)c(NC(=O)c2ccccc2Cl)c1Cl	D1 antagonist -38
CCCCCN(C(=O)COC(=O)c1ccc(Br)o1)c1c(N)n(CCCC)c(=O)[nH]c1=O	none
O=C(c1cc2cc(Cl)ccc2[nH]1)N1CCc2ccccc2C1	D1 antagonist -57
COc1cc(-c2ccno2)ccc1S(=O)(=O)N1CCN(c2ccccc2)CC1	none
Cc1ccccc1OC(=O)c1cc(-c2ccc3c(c2)OCCO3)on1	D1 antagonist -46
COc1ccc(C=O)cc1Cn1cnc2c(cnn2C)c1=O	D1 antagonist -36
CCN(Cc1ccccc1)S(=O)(=O)c1ccc2c(c1)NC(=O)CS2	D1 antagonist -35.9
COc1ccccc1C(CNC(=O)c1ccc(C)c(S(=O)(=O)N2CCCCC2)c1)N1CCCC1 (stereo not given)	D1 antagonist -45
CN1C(=O)/C(=C/c2ccc(OCc3ccc(F)cc3)cc2)N(C)C1=S	none
CCc1ccccc1-n1nnc(-c2nsc(NC(=O)c3ccc(C)c(C)c3)n2)c1C	TRHR ag 33.6
CN(C)c1ccc(NC(=O)CCSc2nc(-c3ccco3)cc(C(F)(F)F)n2)cc1	D1 antagonist -33
COC(=O)C1=CNC=C(C(=O)OC)C1c1ccc(C(=O)OC)cc1	D1 agonist 38.4
CCCCc1n[nH]c2c1/C(=N/O)CC(C)(C)C2	none
Cc1ccc(Oc2ncccc2C(=O)NCC(=O)O)cc1	D1 antagonist -88
COC(=O)NN=C1CCC(c2ccccc2)CC1 (stereo not given)	none
Cc1ccc2cc(C#N)c(SCC(=O)NCC3CCCO3)nc2c1 (stereo not given)	none
O=C(Oc1ccc(O)cc1)C12CC3CC(CC(C3)C1)C2	D1 agonist 41
COc1ccc(CCC(=O)NCc2ccc3c(c2)CCN3C(=O)c2ccc(Cl)cc2)cc1	D1 antagonist -35
CN(C)c1ccc(CNC(=O)CCCN2C(=O)c3cccnc3Oc3ccc(Cl)cc32)cc1	none
COc1cccc(CNC(=O)c2c(O)nc3ccccn3c2=O)c1	none
CCOc1ccc(S(=O)(=O)Nc2ccc(C(=O)NCC3(N4CCCCC4)CCCCC3)cc2)cc1	D1 agonist 54
Cc1ccc2c(=O)cc(C(=O)Nc3nc4ccc(Cl)cc4s3)oc2c1C	none
CC(C)(C)C1CCc2c(C(=O)NNC(=O)/C=C/C(=O)O)csc2C1 (stereo not given)	D1 antagonist -31.7
Cn1c(=O)n(C)c2cc(NS(=O)(=O)c3ccc4c(c3)CCCC4)ccc21	D1 antagonist -34
Cc1cc(C)c2oc(C(=O)Nc3c(C(=O)c4ccccc4)oc4ccccc34)cc(=O)c2c1	none
Cc1noc2ncnc(NCc3ccc(Cl)cc3)c12	none
O=S(=O)(NCC(c1ccco1)N1CCN(c2ccc(F)cc2)CC1)c1cc(F)ccc1F (stereo not given)	none (no result: D1 antagonist)
